Compound activity from PubChem.
Rows were chosen to be rich in hits. Some 2.4% of all compounds tested hit in one or more screens of this group.
Cruzain noTriton – qHTS Assay for Promiscuous and Specific Inhibitors of Cruzain (without detergent). Potency, µM, for the others: max response, negative = inhibition, most hits filed as inhibitors. 200,000 compounds, 2.3% hits. Cruzipain (Trypanosoma cruzi), P25779. purified cruzain, Z-FR-AMC fluorescence, no detergent;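 also: plate controls were enzyme without inhibitor for no effect and buffer without enzyme for full effect; nearly all actives have a fitted effect of over 40% in size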
Target sequence (P25779 123-467 limits assumed): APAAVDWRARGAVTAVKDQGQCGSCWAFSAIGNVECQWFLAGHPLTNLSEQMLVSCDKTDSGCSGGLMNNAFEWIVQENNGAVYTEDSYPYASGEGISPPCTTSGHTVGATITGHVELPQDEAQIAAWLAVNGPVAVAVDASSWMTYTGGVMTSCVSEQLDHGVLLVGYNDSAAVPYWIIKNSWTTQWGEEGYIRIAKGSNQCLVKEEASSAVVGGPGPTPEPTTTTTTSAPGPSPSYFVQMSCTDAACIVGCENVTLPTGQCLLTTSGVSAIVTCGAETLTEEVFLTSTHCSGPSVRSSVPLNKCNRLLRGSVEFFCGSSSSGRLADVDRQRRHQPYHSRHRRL
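Detergent-free condition (0.00005% Triton X-100) in acetate buffer pH 5.5 with DTT. 1.5 nM enzyme and compound were pre-mixed 15 min, then 2 uM Z-FR-AMC substrate added; reaction progress from fluorescence change between first and third reads (60 s).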
Cruzain Triton – qHTS Assay for Promiscuous and Specific Inhibitors of Cruzain (with detergent); Cruzipain (Trypanosoma cruzi), P25779; purified cruzain, Z-FR-AMC fluorescence, 0.01% Triton; Potency, µM, for inactives: max response, negative = inhibition, most hits filed as inhibitors; 200,000 compounds, 0.43% hits;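 also: plate controls were neutral wells for no effect and buffer without enzyme for full effect; nearly all actives have a fitted effect of over 40% in size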
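Sodium acetate buffer (100 mM, pH 5.5) containing 5 mM DTT and 0.01% Triton X-100 hosted 1.5 nM cruzain and test compound for 15 min at room temperature. Cleavage of 2 uM Z-FR-AMC was then tracked by fluorescence.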
* = called active by the depositor. Calls follow the shape of the dose curve; as a rule, active = well fitted curve in the direction sought with a large enough effect; inconclusive = small, poorly fitted or top-dose-only effect, or another doubt; inactive = no such curve, though single readings can be large; an effect the other way counts as inactive or inconclusive. Potency is read from the fitted curve at half-maximal effect.

`COc1ccccc1CNC(=O)CN1N=C(c2ccccc2)CCC1=O` gave Cruzain noTriton 0% and Cruzain Triton 0%.
O=C1OCCN1C(=O)[C@H]1[C@H](c2ccccc2)C(c2ccccc2)=NN1c1ccccc1 was read as Cruzain noTriton inconclusive and Cruzain Triton 1%.
`O=C1c2ccccc2C(=O)N1C[C@]1(C(=O)O)NCCS1(=O)=O` gave Cruzain noTriton -7% and Cruzain Triton 4%.
`O=C(/C=C/c1cccs1)N1CCOCC1` gave Cruzain noTriton 6.3µM* and Cruzain Triton -6%.
`O=S(=O)(c1ccc(Cl)cc1)c1nc(-c2ccccc2F)oc1NCc1ccccc1` gave Cruzain noTriton -10% and Cruzain Triton -2%.
Screening CCCC(=O)OC(C(=O)Nc1cc(C(F)(F)F)ccc1Cl)c1ccccc1 (stereo unspecified) returned Cruzain noTriton 19% and Cruzain Triton -5%.
For N#Cc1c(NC(=S)NC(=O)c2ccccc2)sc2c1CCN(CCc1ccccc1)C2 the results were Cruzain noTriton 16µM* and Cruzain Triton -15%.
Screening COc1ccc(/C=C/C(=O)NC(=S)NNC(=O)Cc2cccs2)cc1 returned Cruzain noTriton 13µM* and Cruzain Triton 0%.
`COc1cc(/C=C(\C#N)c2nc3ccc(C)cc3[nH]2)c([N+](=O)[O-])cc1OC` gave Cruzain noTriton inconclusive and Cruzain Triton -6%.
`O=C(Cn1nnc(-c2ccccc2)n1)NCc1ccco1` gave Cruzain noTriton -1% and Cruzain Triton 1%.
Screening CC1=CC(C)(C)Nc2ccc(OC(=O)CN3C(=O)c4ccccc4C3=O)cc21 returned Cruzain noTriton 4% and Cruzain Triton -6%.
Screening CCOc1ccc(C2Nc3cccc4cccc(c34)N2)cc1OC returned Cruzain noTriton -9% and Cruzain Triton -14%.
Screening COc1ccccc1-c1nnc(C2CCN(S(=O)(=O)c3ccc(CC(C)C)cc3)CC2)o1 returned Cruzain noTriton inconclusive and Cruzain Triton -7%.
`Cc1ccc(S(=O)(=O)NC2c3cccc4cccc(c34)C2Sc2nc(C)cc(C)n2)cc1` (stereo unspecified) gave Cruzain noTriton 25µM* and Cruzain Triton -3%.
CCc1nnc(SCC(=O)Nc2cc(Cl)c(OC)cc2OC)c2cc3oc(C)cc3n12 was read as Cruzain noTriton -16% and Cruzain Triton -1%.
Screening COc1ccc(N2CCN(S(=O)(=O)c3ccc(Cl)c(C(F)(F)F)c3)CC2)cc1 returned Cruzain noTriton 16µM* and Cruzain Triton 4%.
Cc1cccc(NC(=O)/C=C/c2ccc([N+](=O)[O-])s2)c1 was read as Cruzain noTriton inconclusive and Cruzain Triton -4%.
For COc1ccc(/C=C/C(=O)NC(=S)Nc2cc3oc4ccccc4c3cc2OC)cc1 the results were Cruzain noTriton 2.5µM* and Cruzain Triton 1%.
For COc1cccc(CNC(=O)c2cc(S(=O)(=O)N3CCCCC3)cn2C)c1 the results were Cruzain noTriton 0% and Cruzain Triton -5%.
Screening CCC(=O)Nc1ccc(C(=O)NNC(=O)C(c2ccccc2)c2ccccc2)cc1 returned Cruzain noTriton inconclusive and Cruzain Triton -2%.
For Cc1cccc(CNc2nc(-c3ccc4c(c3)OCO4)nc3ccccc23)c1 the results were Cruzain noTriton -15% and Cruzain Triton -10%.
For CCOC(=O)c1ccc(-c2ccc(C3Nc4ccccc4C(=O)N3O)o2)cc1 (stereo unspecified) the results were Cruzain noTriton inconclusive and Cruzain Triton -15%.
Cc1csc2nc(COC(=O)c3ccc(NC(=O)c4ccccc4Br)cc3)cc(=O)n12 was read as Cruzain noTriton -22% and Cruzain Triton -4%.
`CCc1ccc(NC(=O)CC2C(=O)N(c3cccc(OC)c3)C(=O)N2C2CCCC2)cc1` (stereo unspecified) gave Cruzain noTriton 2% and Cruzain Triton -5%.
Screening C(=N\Nc1nc(-c2ccccc2)cs1)/c1cccs1 returned Cruzain noTriton 25µM* and Cruzain Triton -6%.
For CN(C)c1ccc(NS(=O)(=O)c2cc(Cl)ccc2Cl)cc1 the results were Cruzain noTriton -11% and Cruzain Triton -9%.
`CCOC(=O)CSCC(=O)N1N=C(c2cccs2)CC1c1ccc(F)cc1` (stereo unspecified) gave Cruzain noTriton 7% and Cruzain Triton -9%.
`O=c1oc2c(CN3CCOCC3)c(O)ccc2c2ccccc12` gave Cruzain noTriton -17% and Cruzain Triton -5%.
`CCc1ccccc1NC(=O)Nc1nnc(N(C)Cc2ccccc2)s1` gave Cruzain noTriton -8% and Cruzain Triton -7%.
`Cc1oc(C)c2c(=O)cc(-c3ccc4c(c3)OCO4)cc(OC(=O)c3ccccc3Cl)c12` gave Cruzain noTriton -4% and Cruzain Triton -2%.
Screening O=C1/C(=C\c2ccccc2)CCc2c1[nH]c1ccccc21 returned Cruzain noTriton inconclusive and Cruzain Triton -1%.
Screening CCc1cccc(C)c1NC(=O)CSc1nc(-c2ccccc2F)nc2nc[nH]c12 returned Cruzain noTriton inconclusive and Cruzain Triton -4%.
For CCOc1ccc(C(=O)NCc2ccc3c(c2)CCN3C(=O)c2ccc(C)cc2)cc1OCC the results were Cruzain noTriton -7% and Cruzain Triton -4%.
O=C(Nc1ccccc1C(=O)OCC(=O)N1CCc2ccccc2C1)c1ccco1 was read as Cruzain noTriton 13µM* and Cruzain Triton -5%.
CC1(c2cc([N+](=O)[O-])cc([N+](=O)[O-])c2)CC(C)(C)N(C(=O)c2ccccc2)c2ccccc21 (stereo unspecified) was read as Cruzain noTriton 10µM* and Cruzain Triton 5%.
Screening COC(=O)c1ccccc1NC(=O)c1cc2sccc2n1C returned Cruzain noTriton -19% and Cruzain Triton -5%.
COc1cc([N+](=O)[O-])ccc1NC(=O)N1CCC2(CC1)Nc1ccccc1-n1cccc12 was read as Cruzain noTriton 25µM* and Cruzain Triton -2%.
Screening CCOc1ccc(NC(=O)CC2C(=O)N(c3ccc(Cl)cc3)C(=O)N2Cc2cccs2)cc1 (stereo unspecified) returned Cruzain noTriton -18% and Cruzain Triton -4%.
For CCC(=O)N1CCc2cc(Br)cc(S(=O)(=O)N3CCCC(C(=O)Nc4cccc(Cl)c4C)C3)c21 (stereo unspecified) the results were Cruzain noTriton -10% and Cruzain Triton -3%.
For Cc1ccc(-c2nc3ccccc3s2)cc1NC(=S)NC(=O)c1cccc2ccccc12 the results were Cruzain noTriton 6.3µM* and Cruzain Triton -4%.
Screening CC(=NCc1cccnc1)c1c(O)n(Cc2ccccc2)c(=O)[nH]c1=O returned Cruzain noTriton -2% and Cruzain Triton -1%.
`CCOc1ccc(OCC)c(Nc2cc(C)nc3nc(-c4ccco4)nn23)c1` gave Cruzain noTriton 1% and Cruzain Triton 1%.
`CCOCCCNC(=O)Nc1cc(C(=O)NCc2ccc(C(C)C)cc2)ccc1N1CCCC1` gave Cruzain noTriton inconclusive and Cruzain Triton -9%.
CCOc1ccc2nc(NC(=O)CSc3nc4ccccc4c(=O)n3Cc3ccco3)sc2c1 was read as Cruzain noTriton 7.9µM* and Cruzain Triton 2%.
Screening Cc1ccc(CNC(=O)c2cc3c(s2)-c2ccc(Cl)cc2SC3)cc1 returned Cruzain noTriton 13µM* and Cruzain Triton -2%.
